PubChem BioAssay (Tox21)
“And” between values parts separate entries of the source, which are not always exact repeats. Identical values can stand only once. Values without a mark were called inactive. The source made the active and inactive calls. Calls follow the shape of the full dose curve.

test: qHTS assay to identify small molecule agonists of the estrogen related receptor (ERR) signaling pathway from Tox21 library (AID 1224849); conditions: ERR reporter cell line, ONE-Glo luciferase, 18 h; at 42.5 µM (top of the series); also: nearly all actives have a fitted effect of over 15% in size
Excerpt: National Center for Advancing Translational Sciences [NCATS]
NIH Chemical Genomics Center [NCGC]
U.S. Environmental Protection Agency [EPA]
National Institutes of Environmental Health Sciences [NIEHS]
National Toxicology Program [NTP]
Estrogen related receptors (ERRs), the first orphan nuclear receptors discovered, play an important role in the control of cellular energy metabolism. ERRs are required for high-energy production in response to the environmental challenges. ERR-alpha was also identified as an adverse marker for breast cancer progression; ERR-alpha-positive tumors have a poor prognosis. To screen and to identify environmental compounds that perturb the ERR signaling pathways could provide valuable information for potential therapeutic or preventive measures in the treatment of metabolic disease. For identifying ERR agonists, ERR cell line (provided by NTP) has been used to screen Tox21 10K library.
The ERR cells were dispensed at 2,000 cells/5 ul/well in 1536-well white plates using a Multidrop dispenser. After the assay plates were incubated at a 37 C/5% CO2 incubator for 6 hours, 23 nL of compounds dissolved in DMSO, positive and negative controls or DMSO only was transferred to the assay plate by a pin tool. The plates were incubated at 37 C for 18 hours. 4 ul/well of One-Glo reagent was added into the assay plates using a Flying Reagent Dispenser. After 30-minute incubation at room temperature, the luminescence intensity in the plates was measured using a ViewLux plate reader.
% is scaled to controls: 0 for no effect and ±100 for the full control effect.

Row | SMILES | activity change, positive = activation [%]
1 | O=[N+]([O-])O[C@H]1CO[C@H]2[C@@H]1OC[C@H]2O[N+](=O)[O-] | 4.43
2 | C[C@@H]1C[C@@H]([C@H](O)CC2CC(=O)NC(=O)C2)C(=O)[C@@H](C)C1 | -64.4
3 | c1ccc2c(c1)sc1ccccc12 | 0.495
4 | C=CCN1C[C@H](C)N([C@H](c2ccc(C(=O)N(CC)CC)cc2)c2cccc(OC)c2)C[C@H]1C | -5.94
5 | CC(C)(C)NCC(O)c1cc(Cl)c(N)c(C(F)(F)F)c1 (stereo not given) | -0.267
6 | CCOC(=O)c1cncn1C(C)c1ccccc1 (stereo not given) | -0.608
7 | C[CH2][Hg][S]c1ccccc1C(=O)O | -75.4
8 | O=C(O)c1ccc(=O)[nH]c1 | 5.02
9 | Cc1cccc(C)c1NC1=NCCCS1 | 4.81
10 | NP(N)(=O)NC(=O)c1ccc(F)cc1 | -0.0729

same assay, conditions: ERR reporter cell line, ONE-Glo luciferase, 18 h; at 92.4 µM (top of the series)

Row | SMILES | activity change, positive = activation
11 | O=[N+]([O-])c1cc(Cl)c(Cl)cc1Cl | 0.191%
12 | CN(C)C(=O)Nc1cccc(OC(=O)NC(C)(C)C)c1 | -15.7%
13 | COc1cc(C[C@@H](C)N)c(OC)cc1Br | -15.6%
14 | CCOP(=S)(OCC)Oc1ccc(S(C)=O)cc1 (stereo not given) | -5.68%
15 | CC1(C)CC(=O)CC(C)(C)N1[O] | -0.242%
16 | COc1ccc(C(O)(c2cncnc2)C2CC2)cc1 (stereo not given) | 1.33%
17 | C=CCc1ccccc1O | 0.524%
18 | CN1CC[C@]23c4c5ccc(O)c4O[C@H]2[C@@H](O)C=C[C@H]3[C@H]1C5 | 1.06%
19 | Clc1ccc(Cl)c(Cl)c1 | -0.809% and 5.15%
20 | C[C@@H]1C[C@@H]([C@H](O)CC2CC(=O)NC(=O)C2)C(=O)[C@@H](C)C1 | -74.2% and -68.3%
21 | O=C(NCNC(=O)NC1C(=O)NC(=O)N1CO)NC1C(=O)NC(=O)N1CO (stereo not given) | 3.53%
22 | CC(=O)NNc1ccccc1 | -40.3%
23 | Oc1cccc(Cl)c1 | 1.9%
24 | CCCCOC(=O)CCC(=O)OCCCC | 0.0296%
25 | ClCc1ccccc1Cl | 8.41%
26 | c1ccc2c(c1)sc1ccccc12 | -4.7%
27 | O=[N+]([O-])/C=C/c1ccccc1 | -76.3% and -54.1%
28 | CCCN(CCOc1c(Cl)cc(Cl)cc1Cl)C(=O)n1ccnc1 | -62.9% and -57.3%
29 | CCCCCCCCn1sccc1=O | -82.6% and -70%
30 | C=CCOCC1CO1 (stereo not given) | -3.54%
31 | O=C(Cc1ccccc1)OCCc1ccccc1 | -0.535%
32 | Nc1cc(Cl)cc(C(=O)O)c1Cl | 4.39% and 3.97%
33 | CN(C)c1ccc(N=O)cc1 | -55.7% (active) and -48.2% (active)
34 | Nc1ccc2c(c1)Cc1ccccc1-2 | -8.59% (active)
35 | C[Si](Cn1cncn1)(c1ccc(F)cc1)c1ccc(F)cc1 | -66.3% and -52.8%
36 | O=C(N[C@H]1CN2CCC1CC2)c1ccc2c(c1)OCCO2 | 0.537%
37 | C[CH2][Hg][S]c1ccccc1C(=O)O | -77.1%
38 | CCC(C)(C)c1ccc(O)c(C(C)(C)CC)c1 | -59% and -10.3%
39 | CC(C)(C#N)C(C)(C)C#N | -14.1%

same assay, conditions: ERR reporter cell line, ONE-Glo luciferase, 18 h; at 240 µM (top of the series)

Row | SMILES | activity change, positive = activation [%]
40 | C[C@H]1[C@@H]2Cc3ccc(O)cc3[C@@]1(C)CCN2C | 8.81
